Only some compounds are listed: those with a hit (about 11% of all), similar ones and a draw of the others.
G9a inh: inhibitors of human histone lysine methyltransferase G9a; Q96KQ7; G9a H3K9 monomethylation, AlphaScreen, 2 h; Potency, µM (doses to about 102 µM), without a hit: at the top dose activity, negative = inhibition, hits mostly inhibitors; 8.8% of 350,000 active; also: % is scaled to controls: 0 for no effect and ±100 for the full control effect; nearly all actives have a fitted effect of over 75% in size
Target sequence (Q96KQ7 913-1193 limits assumed): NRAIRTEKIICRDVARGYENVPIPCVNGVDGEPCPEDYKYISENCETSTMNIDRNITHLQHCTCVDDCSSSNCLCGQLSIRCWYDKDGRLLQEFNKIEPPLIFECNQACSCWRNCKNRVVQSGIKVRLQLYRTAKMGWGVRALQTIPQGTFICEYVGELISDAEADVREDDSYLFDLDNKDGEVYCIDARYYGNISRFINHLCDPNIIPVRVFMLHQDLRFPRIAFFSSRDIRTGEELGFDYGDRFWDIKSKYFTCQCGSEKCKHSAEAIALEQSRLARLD
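Enzyme 20 nM + cpd, 15 min RT; add b-H3K9 pep 500 nM / SAM 20 uM; 2 h RT; anti-H3K9me1 Ab 0.5 ug/mL + SA donor / anti-rabbit acceptor beads 20 ug/mL each, 10 min; AlphaScreen read.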
HP1b binding inh: blocks HP1-beta chromodomain binding to methylated histone tails; AlphaScreen HP1-beta / biotin-H3K9me3 peptide binding; Potency, µM (titrated, usually from 114 µM), without a hit: at the top dose activity change, negative = inhibition, most hits filed as inhibitors; 0.56% of 390,000 active; AID 540317; also: nearly all actives have a fitted effect of over 70% in size
Target sequence (P83916 whole entry, looked up): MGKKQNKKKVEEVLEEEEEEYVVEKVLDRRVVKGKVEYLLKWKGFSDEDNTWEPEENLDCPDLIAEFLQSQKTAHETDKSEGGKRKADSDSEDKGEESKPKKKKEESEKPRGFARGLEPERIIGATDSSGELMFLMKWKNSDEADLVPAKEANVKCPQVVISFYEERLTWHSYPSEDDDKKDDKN
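AlphaScreen: HP1-beta (50 nM) preformed 30 min with biotin-H3(1-18)K9me3 peptide (50 nM) in PBS pH 7.4, 0.01% Tween-20. Compound added for 30 min at RT, then streptavidin donor/nickel chelate acceptor beads (10 ug/mL) for 30 min.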
JMJD2A Tudor inh: inhibitors of human JMJD2A Tudor domain; O75164; AlphaScreen JMJD2A-Tudor / H3K4me3 peptide binding; Potency, µM (titrated, usually from 114 µM), for inactives: at the highest dose activity change, negative = inhibition, usual class: inhibitors; 4.4% of 390,000 active; AID 504339; also: % is scaled to controls: 0 for no effect and ±100 for the full control effect; nearly all actives have a fitted effect of over 50% in size
BAZ2B block: BAZ2B (human) inhibition. Potency, µM (doses to about 114 µM), without a hit: at the top dose activity change, negative = inhibition, actives largely listed as inhibitors. 4.4% of 360,000 active. AlphaScreen BAZ2B-H3K14Ac peptide displacement. Q9UIF8; also: % is scaled to controls: 0 for no effect and ±100 for the full control effect; nearly all actives have a fitted effect of over 60% in size
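Complex of BAZ2B and biotin-H3K14Ac (50 nM apiece) forms over 30 min at RT, then faces library compounds up to 110 uM for another 30 min; AlphaScreen beads added, 20 min dark incubation, luminescence read.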
L3MBTL1 block: L3MBTL1 (human) inhibition | Q9Y468 | Potency, µM (highest dose often 57.1 µM), without a hit: at the top dose activity, negative = inhibition, actives largely listed as inhibitors | 0.66% of 230,000 active | AlphaScreen L3MBTL1–H3K9me1 peptide binding; also: % is scaled to controls: 0 for no effect and ±100 for the full control effect; nearly all actives have a fitted effect of over 60% in size
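Read-out is AlphaScreen signal from streptavidin donor and nickel chelate acceptor beads (10 ug/mL final each) bridging L3MBTL1 (50 nM) and biotinylated K9-monomethylated H3(1-15) peptide (75 nM), after 30 min compound exposure at room temperature.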
* = called active by the depositor; ! = not active in a repeat; [ ] = remark or other dose. Calls follow the shape of the dose curve; as a rule, active = well fitted inhibition curve with a large enough effect; inconclusive = small, poorly fitted or top-dose-only effect; inactive = no such curve, though single readings can be large or run the other way. Potency is read from the fitted curve at half-maximal effect.

Results for O=C(CN1C(=O)/C(=C/c2cccc(Br)c2)SC1=S)Nc1cccnc1 ?
G9a inh: inconclusive; HP1b binding inh: -5.9%; JMJD2A Tudor inh: -13.1%; BAZ2B block: -30.1%; L3MBTL1 block: -7.3%

Results for O=C(NCc1cccnc1)c1ccc2c(=O)n(CCCN3CCCC3=O)c(=S)[nH]c2c1 ?
G9a inh: 39.8µM*; HP1b binding inh: 53.8%; JMJD2A Tudor inh: inconclusive; BAZ2B block: inconclusive; L3MBTL1 block: -0.2%

How did O=C(Cn1cc(COc2c(F)c(F)cc(F)c2F)nn1)c1ccc(O)cc1 do in these assays?
HP1b binding inh: 64.1%; JMJD2A Tudor inh: 39.8µM*

What do the screens show for `CC(=O)N/C(=C\c1ccc(F)cc1)C(=O)NC(C(=O)O)C(C)C` (centres undefined)?
G9a inh: 56.2µM*; HP1b binding inh: 44.3%; JMJD2A Tudor inh: -17.3%; BAZ2B block: -37.0%; L3MBTL1 block: 7.5%

Results for O=C(CN1C(=O)/C(=C2\SC(=S)N(C3CCS(=O)(=O)C3)C2=O)c2ccccc21)Nc1ccccc1 (centres undefined) ?
G9a inh: 25.1µM*; HP1b binding inh: -11.3%; JMJD2A Tudor inh: -9.1%; BAZ2B block: 6.2%; L3MBTL1 block: 4.4%

Results for Cc1ccc(S(=O)(=O)N2CCCOC2CNC(=O)C(=O)NCCCn2ccnc2)cc1 (centres undefined) ?
G9a inh: -27.3%[59 µM]; HP1b binding inh: 21.4%; JMJD2A Tudor inh: -23.2%; BAZ2B block: 50.1µM*; L3MBTL1 block: -11.2%

How did COc1cc(OC)c2c(c1C(CCN1CCCC(C)C1)c1ccc(N(C)C)cc1)OC(=O)CC2c1ccc(N(C)C)cc1 (centres undefined) do in these assays?
HP1b binding inh: inconclusive; JMJD2A Tudor inh: 8.91µM*

What do the screens show for `COc1cccc(CNC(=O)c2ccc(CS(=O)Cc3ccc(Cl)cc3)o2)c1` (centres undefined)?
G9a inh: -3.2%[59 µM]; HP1b binding inh: 43.3%; JMJD2A Tudor inh: -6.2%; BAZ2B block: -24.6%

What do the screens show for `CCn1ccnc1CN(C)Cc1cn(C)nc1-c1ccccc1F`?
G9a inh: inconclusive; HP1b binding inh: 20.5%; JMJD2A Tudor inh: -25.2%; BAZ2B block: inconclusive; L3MBTL1 block: -2.0%

How did Cn1c(Br)nc2c1c(=O)n(Cc1ccccc1)c(=O)n2C do in these assays?
HP1b binding inh: 16.7%; JMJD2A Tudor inh: -25.5%; BAZ2B block: -9.0%

Results for CC(=O)Nc1cccc(C)c1 ?
G9a inh: -3.6%[0.501 µM]; HP1b binding inh: 38.9%; JMJD2A Tudor inh: -11.0%; BAZ2B block: -4.5%; L3MBTL1 block: -6.8%

What do the screens show for `FC(F)(F)c1ccc(Cl)c(-n2c(-c3cc(C4CC4)[nH]n3)n[nH]c2=S)c1`?
G9a inh: 8.91µM*; HP1b binding inh: 13.1%; JMJD2A Tudor inh: inconclusive; BAZ2B block: -20.2%; L3MBTL1 block: -2.5%

How did O=[N+]([O-])c1ccc(N2CCN(Cc3ccc4c(c3)OCO4)CC2)nc1 do in these assays?
HP1b binding inh: 0.8%; JMJD2A Tudor inh: inconclusive; BAZ2B block: inconclusive; L3MBTL1 block: -12.7%

What do the screens show for `COc1ccc(N2C(=O)c3ccccc3C2=O)cc1`?
G9a inh: -7.4%[12.7 µM]; HP1b binding inh: 17.4%; JMJD2A Tudor inh: -14.3%; BAZ2B block: -0.1%; L3MBTL1 block: -0.5%

How did O=C(NCc1cccs1)c1ccc2c(c1)N(Cc1ccccc1Cl)C(=O)c1ccccc1S2 do in these assays?
G9a inh: -33.3%[59 µM]; HP1b binding inh: 24.9%; JMJD2A Tudor inh: 1.3%; BAZ2B block: 1.6%

Results for O=C(CSc1ccccc1)Nc1ccc2c(c1)OCCO2 ?
G9a inh: 79.4µM*; HP1b binding inh: 19.6%; JMJD2A Tudor inh: -10.2%; BAZ2B block: -5.2%

How did CCOc1ccccc1NC(=O)N1CCc2c(sc3c2CCCC3)C1c1ccccc1 (centres undefined) do in these assays?
G9a inh: 6.9%[59 µM]; HP1b binding inh: 1.6%; JMJD2A Tudor inh: -17.2%; BAZ2B block: -17.3%

What do the screens show for `COc1ccc(CCNC(=O)c2ccc3c(c2)CCN3S(=O)(=O)c2ccc(C)cc2)cc1`?
G9a inh: -30.5%[59 µM]; HP1b binding inh: 18.0%; JMJD2A Tudor inh: -14.5%; BAZ2B block: -4.5%

What do the screens show for `O=[N+]([O-])C1=CC=C2C(=NC3(CCCCC3)N2O)C1=NCCO`?
G9a inh: inconclusive; HP1b binding inh: -33.7%; JMJD2A Tudor inh: -15.7%; BAZ2B block: 50.1µM*; L3MBTL1 block: -11.6%

What do the screens show for `Cc1nc(NC(=O)c2ccccc2)sc1-c1csc(Nc2ccc(C(=O)O)cc2)n1`?
HP1b binding inh: 39.8µM*; JMJD2A Tudor inh: 22.4µM*; BAZ2B block: 10µM*

How did Cc1nn(C)c(=S)[nH]c1=S do in these assays?
HP1b binding inh: 6.2%[57 µM]; JMJD2A Tudor inh: -7.6%

How did CC(=O)N1c2ccc(S(=O)(=O)N3CCCC3)cc2CC1C(=O)NCc1ccccc1F (centres undefined) do in these assays?
G9a inh: 12.6%; HP1b binding inh: 4.0%; JMJD2A Tudor inh: -16.0%; BAZ2B block: -1.3%

Results for Cc1ccccc1NC(=O)c1sc2nc3c(c(-c4ccco4)c2c1N)CCC3 ?
G9a inh: 39.8µM*; HP1b binding inh: 82.4%; JMJD2A Tudor inh: 14.5%[11.4 µM]; BAZ2B block: -6.0%; L3MBTL1 block: -7.1%

How did Cc1nc(-n2nc(C)c(CCC(C)C)c2C)sc1C(=O)Nc1ccc(Br)cc1 do in these assays?
G9a inh: 7.0%[59 µM]; HP1b binding inh: 48.0%; JMJD2A Tudor inh: 0.3%; BAZ2B block: 9.2%

Results for COc1ccc(-c2nn3c(-c4cc(-c5ccccc5)n[nH]4)nnc3s2)cc1OC ?
HP1b binding inh: 14.2%[57 µM]; JMJD2A Tudor inh: -3.8%[57.1 µM]

What do the screens show for `COc1ccc(-c2nc(NC(=O)c3nc4nccc(C)n4n3)sc2C)cc1`?
G9a inh: inconclusive; HP1b binding inh: 32.9%; JMJD2A Tudor inh: -35.0%; BAZ2B block: 1.2%; L3MBTL1 block: 39.1%

How did CC1(C)CC(=O)C2=C(C1)Nc1cc3c(cc1C2c1ccc2c(c1)OCO2)OCO3 (centres undefined) do in these assays?
G9a inh: 39.8µM*; HP1b binding inh: 4.7%; JMJD2A Tudor inh: inconclusive; BAZ2B block: inconclusive

Results for CCOC(=O)c1cnc(N2CCN(c3ccc(OC)cc3)CC2)c2ccccc12 ?
G9a inh: 14.1µM*; HP1b binding inh: 1.2%[57 µM]; JMJD2A Tudor inh: inconclusive; BAZ2B block: inconclusive

Results for CCC(=O)NC(c1ccco1)c1cc(Cl)c2c(c1O)NCCC2 (centres undefined) ?
JMJD2A Tudor inh: 56.2µM*

Results for CN1CC[C@H](CN2c3ccccc3Sc3ccccc32)C1 ?
G9a inh: 15.8µM*

What do the screens show for `CCCN(CCc1cccs1)[C@H]1CCc2c(O)cccc2C1`?
G9a inh: -32.8%[12.7 µM]

Screens deposited in PubChem by National Center for Advancing Translational Sciences (NCATS).
